The results in this text go back to PubChem BioAssay AID1239 (SRMLSC, 2008).

The whole screen tested about 190,000 compounds, of which about 3,100 (1.6%) were called active. For the sample, actives were picked, then their nearest neighbours and some compounds at random. A number with no mark means an inactive call. Rule as the data show it: active = fold change above about 3.3; inconclusive = no clear call, values can overlap the other calls; inactive = below that.

This assay in a line: NF-kB upregulation, human neuronal cells – cell-based, HTS, primary screen (AID 1239). Particulars: NF-kB reporter expression, at 12.5 µM, stronger effect = higher value.
On to `O=C(CCC1CCCN(Cc2ccc(O)c(Cl)c2)C1)NCc1ccccc1F` (configuration not stated), for which the fold change is 1.07.

In the case of `COc1ccc(-c2csc(NC(=O)CCCc3cccs3)n2)cc1`, the fold change was 0.87.

Regarding `Cc1cc(C)nc(N2CCC(C(=O)Nc3ccc4c(c3)OCCO4)CC2)n1`, the fold change is 1.22.

In the case of `Cc1ccc(NC(=O)c2csc3c2CCCC3)cc1`, the fold change is 1.12.

As to `NS(=O)(=O)c1cccc(NC(=O)CN2CCCc3ccccc32)c1`, the fold change was 0.95.

With `Cc1ncc(CC(=O)n2cc(C(=O)c3cc(Cl)ccc3O)cn2)s1`, the fold change is 0.9.

As to `COC(=O)c1sc2[nH]c(=S)n(N)c(=O)c2c1C`, the fold change was 1.19.

For the compound `CCOC(=O)/C(C#N)=C/c1ccc(N2CCN(Cc3ccccc3)CC2)cc1`, the fold change is 0.98.

With `Cc1ccccc1N1C(=O)C(Oc2ccc(Cl)cc2)C1CNCC1CCCO1` (configuration not stated), the fold change was 1.25.

`O=C1/C(=C/c2cccs2)CCc2ccccc21`: the fold change was 5.83 (active).

With `O=C(Nc1cccc(S(=O)(=O)Nc2ccc(Cl)cc2)c1)c1ccc2c(c1)OCCO2`, the fold change is 0.68.

Take `Cc1cc(Br)ccc1NC(=O)C1CCCO1` (configuration not stated): the fold change is 1.18.

For the compound `Cc1cc(C(=O)N/N=C\C(Br)=C\c2ccccc2)c(C)o1`, the fold change is 1.27.

As to `COc1ccc(CN2CCCC(CNC(=O)c3ccc(F)cc3)C2)cc1OC` (configuration not stated), the fold change is 1.13.

In the case of `COc1cccc(CN(C)CC(=O)Nc2ccccc2C(=O)Nc2ccccc2)c1`, the fold change was 0.95.

In the case of `Cc1ccc(N=Cc2c(O)n(-c3nccs3)c(=O)c3ccccc23)c(C)c1`, the fold change was 1.01.

`CCN1CCN(CC(=O)Nc2sc3c(c2C#N)CCC3)CC1`: the fold change is 1.03.

Consider `CCC(=O)Oc1cccc(C(=O)Nc2ccc(-c3nnc(-c4ccco4)o3)cc2)c1`, for which the fold change is 0.99.

`Nc1[nH]c(=S)nc2nc(-c3ccccc3)c(-c3ccccc3)nc12`: the fold change was 1.13.

`CCN(C(=O)COC(=O)c1ccc(COc2ccc3c(C)cc(=O)oc3c2)cc1)C1CCS(=O)(=O)C1` (configuration not stated): the fold change was 1.19.

Take `CCCCC(O)(CCCC)C(=O)NN(C(=O)CCl)c1ccccc1`: the fold change was 4.9 (active).

As for `OCCC1CN(Cc2ccc3nsnc3c2)CCN1C1CCCC1` (configuration not stated), the fold change was 5.55 (active).

As for `Cc1ccccc1Nc1scc(-c2ccc(Br)cc2)[n+]1-c1ccccc1C`, the fold change is 0.87.

`COc1ccc(N2C(=O)/C(=C\c3ccco3)N=C2SCC(N)=O)cc1Cl`: the fold change was 1.3.

As to `CC(C)C(=O)OCC(=O)Nc1ccc2c(c1)CCC2`, the fold change is 1.06.

On to `CCN1CCN(Cc2nc3c(c(=O)n(C)c(=O)n3C)n2CC(=O)c2ccccc2)CC1`, for which the fold change was 2.25.

As to `Cc1cc(=O)oc(C)c1C(=O)N1CCCCC1`, the fold change is 1.16.

`O=C(/C=C/c1ccc2c(c1)OCO2)NCc1ccc(F)cc1`: the fold change was 1.46.

As to `Cc1ccc(-c2cc(C(=O)N3CCc4ccccc4C3)no2)cc1`, the fold change is 1.06.

`CN1CCNC(=O)C1CC(=O)N1CC=C(c2ccc(F)cc2)CC1` (configuration not stated): the fold change is 1.04.

Regarding `NS(=O)(=O)c1cccc(NC(=O)COC(=O)/C=C/c2ccco2)c1`, the fold change is 1.19.

For `CN(C)c1ccc(C=C2C(=O)OC3(CCCC3)OC2=O)cc1`, the fold change was 1.03.

Take `O=C(CN1C(=O)/C(=C/c2ccccc2F)Sc2ccccc21)NCc1cccnc1`: the fold change was 0.69.

As for `CCCOc1ccc2c3c(c(=O)oc2c1OCCC)CCC3`, the fold change was 5.55 (active).

For `O=C(Nc1ccc2c(c1)CCC2)c1ccc(Br)s1`, the fold change is 11.1 (active).

Consider `Cc1ccc(NC(=O)NC2CCCCC2)cc1S(=O)(=O)N1CCOCC1`, for which the fold change is 1.06.

`CNC(=S)Nc1ccc([N+](=O)[O-])cc1`: the fold change is 1.13.

As for `C=CCn1cc(-c2cccc(C(F)(F)F)c2)cc(C#N)c1=O`, the fold change is 1.06.

With `COc1ccc(-c2cn3cccnc3n2)cc1`, the fold change is 2.19.

`O=C(NCc1ccccc1)C1CCCN(c2nc3ccsc3c(=O)s2)C1` (configuration not stated): the fold change was 1.06.

Consider `C/C(=N\Nc1ncc(Cl)cc1Cl)c1ccc(S(=O)(=O)NCc2ccco2)cc1`, for which the fold change was 1.29.

As to `COc1ccc(CNc2c(CO)cnc3c2cnn3C)cc1`, the fold change is 1.06.

With `Cc1nc(-c2ccc(NC(=O)c3cccs3)cc2)cs1`, the fold change is 5.59 (active).

Regarding `Cn1nnnc1SCC(=O)Nc1nc2ccccc2s1`, the fold change was 1.74.

`Cc1ccnc(NC(=O)c2ccc(NC(=O)c3ccco3)cc2)c1`: the fold change was 1.64.

With `COc1ccc(-c2cc(C(=O)NCCCn3ccnc3)no2)cc1`, the fold change was 1.83.

`CCOc1ccc(C(C)=O)cc1CSc1nnc(-c2ccncc2)n1CCOC`: the fold change is 0.95.

Turning to `CC(C)(C)C(=O)CN1C2=NCCN2c2ccccc21`, the fold change is 1.09.

Consider `O=C(Nc1cccc(-c2nnc(-c3ccccc3)o2)c1)C1CCCO1` (configuration not stated), for which the fold change is 0.88.

With `COc1ccc(-c2csc(Nc3ccccn3)n2)cc1`, the fold change was 7.56 (active).

With `N/C(=N\OC(=O)/C=C/c1ccccc1)c1ccc(Br)cc1`, the fold change was 1.46.

As for `C=CCNC(=O)CC12CC3CC(C1)CC(CC(=O)NCC=C)(C3)C2`, the fold change was 1.38.

On to `CC1(C)CN(c2ccc(-c3ccnc4ncnn34)cc2)C1=O`, for which the fold change is 1.23.

As to `COC(c1ccccc1)c1nnc(CCC(=O)N2CCN(CCOc3ccccc3)CC2)o1` (configuration not stated), the fold change is 1.23.

In the case of `CCO/C=C1\C(=O)N(c2ccc(OCC)cc2)C(=O)c2ccccc21`, the fold change was 1.05.

On to `COC(=O)c1ccc(NC(=O)c2ccco2)cc1`, for which the fold change is 2.51.

Take `O=C(Cc1c[nH]c2ccccc12)OCCOC(=O)Cc1c[nH]c2ccccc12`: the fold change was 1.43.

For `C=CCn1c(CCNC(=O)c2ccccc2F)nnc1SCC(=O)Nc1ccc(OC)cc1`, the fold change is 1.12.

As for `O=C(Nc1nc(-c2cccnc2)cs1)c1ccccc1F`, the fold change is 1.73.

For `CCOc1ncccc1C(=O)OCc1cn2cc(Cl)ccc2n1`, the fold change is 1.18.

As for `Cc1cccc(-c2noc(-c3ccc(F)cc3)n2)c1`, the fold change is 8.41 (active).

Turning to `O=C(Nc1ccc2c(c1)OCCO2)C1CCCN(c2ncccn2)C1` (configuration not stated), the fold change is 4.28 (active).

`COc1cccc(NC(=O)CS(=O)(=O)c2cn(CC(=O)N3CCOCC3)c3ccccc23)c1`: the fold change is 0.88.

For `CCOc1ccc2nc(NCCNC(=O)C(C)(C)C)c(C)cc2c1`, the fold change was 1.12.

As for `CCNc1nc(-c2cc3ccccc3o2)cs1`, the fold change was 1.19.

Consider `CCC(C)(C)c1ccc(OCC(=O)N(C)C)c(C(C)(C)CC)c1`, for which the fold change was 0.82.

Take `Cc1cc(C)c2nc(NC(=O)C3CCCO3)sc2c1` (configuration not stated): the fold change was 6.22 (active).

For the compound `CSc1ccc(/C=N/NC(=O)c2cccc(Cl)c2)cc1`, the fold change was 3.71 (active).

Consider `COc1ccc(-c2csc(NC(=O)COC(=O)c3ccc(Br)o3)n2)cc1`, for which the fold change is 1.92.

With `CCN(CC)c1ccc2oc(=O)c(C)nc2c1`, the fold change was 0.65.

With `Cc1cccc(-n2c(O)c(C=Nc3ccccc3N)c(=O)[nH]c2=O)c1`, the fold change is 4.16 (active).

For the compound `O=C(COc1ccccc1[N+](=O)[O-])NC1CC1`, the fold change was 1.17.

`Cc1nc2sc(C(=O)c3ccccc3)c(N)c2c2c1CCCC2`: the fold change was 1.93.

As for `Cc1nn(-c2ccc([N+](=O)[O-])cc2)c(N)c1-c1ccccc1`, the fold change was 6.64 (active).

`Cn1c(-c2ccco2)nc2cc3ccccc3cc21`: the fold change was 6.6 (active).

As to `CCCCOc1ccc(C(=O)NCc2ccncc2)cc1`, the fold change is 1.15.

For the compound `O=C(COc1ccc(NC(=O)c2ccccc2[N+](=O)[O-])cc1)c1ccc(F)cc1`, the fold change is 1.07.

As for `COc1ccc(-c2noc(CSc3ccc(C)cc3)n2)cc1`, the fold change is 1.04.

Consider `Cc1ccc(C(=O)OCc2nc(N)nc(Nc3ccccc3C)n2)cc1`, for which the fold change was 0.92.

As to `N/C(=N\OC(=O)CC1CCCCC1)c1ccccc1`, the fold change is 1.45.

`Cc1ccc(C(=O)NN(CCC#N)C2=NS(=O)(=O)c3ccccc32)cc1`: the fold change was 1.06.

`CCn1nc(C)cc1C(=O)N1CCCC(C(=O)c2cccc(OC)c2)C1` (configuration not stated): the fold change is 1.1.

Turning to `CC(=O)NC1C(Oc2ccc(C=O)cc2)OC(COC(C)=O)C(OC(C)=O)C1OC(C)=O` (configuration not stated), the fold change is 1.36.

`COc1ccc(/C=C(\C#N)C(=O)ONC2=NCCCCC2)cc1`: the fold change is 1.26.

`CCN1CCN(C(=O)CN(C)S(=O)(=O)c2ccc3ccccc3c2)CC1`: the fold change was 1.

Consider `O=[N+]([O-])c1ccc(N2CCN(c3ccc(O)cc3)CC2)c(Cl)c1`, for which the fold change is 4.06 (active).

On to `COc1cc(OC)cc(C(=O)OCC(=O)Nc2ccc(F)cc2F)c1`, for which the fold change is 1.18.

As to `COc1ccc(OCCCC(=O)NCCc2ccccc2)cc1`, the fold change was 1.08.

With `COc1cccc(CNC(=O)CCC2CCCN(C(=O)c3ccoc3C)C2)c1` (configuration not stated), the fold change was 1.11.

`Cc1ccc(-c2nc3ccccc3[nH]2)cc1N`: the fold change was 6.83 (active).

Regarding `COC(=O)[C@H](C)[C@H]1C[C@]1(C)[C@H](NC(=O)OCc1ccccc1)c1ccccc1`, the fold change was 0.97.

For the compound `Cc1nnc(SC(C(=O)Nc2cc(Cl)cc(Cl)c2)c2ccccc2)[nH]c1=O` (configuration not stated), the fold change is 1.02.

Regarding `O=C(O)/C=C/c1ccc(S(=O)(=O)N2CCCCCC2)cc1`, the fold change was 1.17.

For `O=C(COC(=O)CNC(=O)c1ccccc1F)NCC(F)(F)F`, the fold change was 1.05.

Take `CNC(=S)N1N=C(c2ccccc2)CC1c1ccc(Br)cc1` (configuration not stated): the fold change was 1.3.

As to `Cc1csc(SCC(=O)Nc2sccc2C#N)n1`, the fold change was 5.12 (active).

As for `O=C(OCC(=O)c1c[nH]c2ccccc12)c1cccc(O)c1`, the fold change is 5.31 (active).

With `CC(=O)Nc1ccc(NC(=O)CN2CCCC(C)C2)c(Cl)c1` (configuration not stated), the fold change is 4.21 (active).

Take `O=C(CN1CCC(O)(c2ccccc2)CC1)Nc1ccc2c(c1)OCCO2`: the fold change was 0.97.

As for `O=C(CSc1ccccc1)Nc1ccc(NC(=O)c2ccco2)cc1`, the fold change was 1.45.

Turning to `N/C(Cc1ccc([N+](=O)[O-])cc1)=N\OC(=O)C1CCCCC1`, the fold change is 1.13.

As for `CC(C)CCC(C)NC(=O)c1ccc2nccnc2c1` (configuration not stated), the fold change was 1.64.
